Test [1] is described as follows: A549 cell viability effects, profiling panel, calcein-AM fluorescence, 48 h, basal (AID 1162). Also: test concentration not given here. The following applies: higher = more signal.
A short description of test [2]: adipocyte viability effects, profiling panel, cell-based, 3T3-L1 adipocytes, calcein-AM fluorescence, 48 h, basal (AID 1163). Also: test concentration not given here. The following applies: 3T3-L1 adipocytes viability, higher = more signal.
A short description of test [3]: HepG2 cell viability effects, profiling panel, calcein-AM fluorescence, 48 h, basal (AID 1164). Also: test concentration not given here. Conditions: higher = more signal.
The nature of test [4]: MM1S cell viability effects, profiling panel, calcein-AM fluorescence, 48 h, basal (AID 1165).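 Also: viability of MM1S multiple myeloma cells under basal unstimulated conditions; test concentration not given here.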 The following applies: higher = more signal.
Test [5] can be described thus: basal RPMI8226 viability, no added stimulus, profiling panel, cell-based, calcein-AM fluorescence, 48 h, PK04 Diversity Set (AID 1166).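 Also: cells grown under basal conditions without added stimulus; test concentration not given here.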 Conditions: RPMI8226 myeloma viability, higher = more signal.
A short description of test [6]: basal HepG2 mitochondrial membrane potential changes, profiling panel, cell-based, JC-1 fluorescence, 24 h, 100 nL compound (AID 1167). Also: test concentration not given here. Conditions: higher = more signal.
Test [7] can be described thus: basal 3T3-L1 adipocyte mitochondrial potential changes, profiling panel, cell-based, JC-1 fluorescence, 3T3-L1 adipocytes, 24 h, 100 nL compound (AID 1168). Also: test concentration not given here. Conditions: JC-1 mitochondrial fluorescence, higher = more signal, called active from +8 up or from −8 down.
The nature of test [8]: basal RPMI8226 mitochondrial membrane potential changes, profiling panel, cell-based, JC-1 fluorescence, 24 h, 100 nL compound (AID 1169). Also: test concentration not given here. Conditions: RPMI8226 myeloma, JC-1 mitochondrial potential fluorescence, higher = more signal.
A short description of test [9]: basal MM1S mitochondrial membrane potential changes, profiling panel, cell-based, JC-1 fluorescence, 24 h, 100 nL compound (AID 1170). Also: test concentration not given here. Conditions: higher = more signal.
A short description of test [10]: A549 lung cancer cell viability effects, profiling panel, resazurin fluorescence, 24 h, PK04 Diversity Set (AID 1171). Also: test concentration not given here. Conditions: higher = more signal, called active from +8 up or from −8 down. For orientation: Resazurin is reduced to fluorescent resorufin, in cell work by metabolically active cells.
The nature of test [11]: HepG2 liver cancer cell viability effects, profiling panel, resazurin fluorescence, 24 h, PK04 Diversity Set (AID 1172). Also: test concentration not given here. Conditions: higher = more signal.
The nature of test [12]: basal S. cerevisiae growth modulation, no modifier, primary screen, OD600, strain BY4716, 24 h, basal condition (AID 1173). Conditions: OD600, 24 h, higher = more signal, called active from +8 up or from −8 down.
Test [13] can be described thus: MM1S myeloma cell viability, profiling panel, resazurin fluorescence, basal, 24 h, PK04 Diversity Set (AID 1174).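 Also: MM1S multiple myeloma cell line; test concentration not given here.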 The following applies: higher = more signal, called active from +8 up or from −8 down.
Test [14] deals with Dihydroorotate dehydrogenase (quinone), mitochondrial (Plasmodium falciparum (isolate 3D7)) (UniProt Q08210). Briefly: PfDHODH enzyme inhibitors, primary screen, biochemical, C-terminal His tag, absorbance 600 nm (AID 1175).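 Also: recombinant parasite enzyme with a five histidine tag at its C terminus; test concentration not given here.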 The following applies: DCIP absorbance 600 nm, higher = more signal, called active from +8 up or from −8 down.
Test [15] in a line: P. aeruginosa biofilm formation inhibitors, primary screen, strain PAO1, LB-PBS medium, absorbance 600 nm (AID 1176). Also: test concentration not given here. Conditions: P. aeruginosa PAO1 growth/biofilm, A600, 12 h; higher = more signal.
Test [16] in a line: S. cerevisiae RM11-1a growth modifiers, primary screen, strain RM11-1a, OD600, basal, 24 h (AID 1177).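 Also: cultures grown under basal conditions with no added stressor; test concentration not given here.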 Conditions: OD600, 24 h, higher = more signal, called active from +8 up or from −8 down.
Test [17] in a line: E. coli acrAB mutant growth effects, primary screen, E. coli filamentation inducers, strain DRC39, OD650, 24 h (AID 1178).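 Also: growth measured as culture turbidity by optical density at 650 nm; test concentration not given here.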 The following applies: higher = more signal, called active from +8 up or from −8 down.
Test [18] is described as follows: E. coli acrAB mutant growth effects, primary screen, E. coli filamentation inducers, strain DRC39, OD650, 48 h (AID 1179).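 Also: screen aims at cell division blockers that make cells filament.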 Conditions: E. coli DRC39 delta-acrAB growth, higher = more signal, called active from +8 up or from −8 down.
Test [19] can be described thus: RPMI8226 myeloma cell viability, profiling panel, resazurin fluorescence, basal, 24 h, PK04 Diversity Set (AID 1180).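 Also: RPMI8826 multiple myeloma cell line at 5000 cells per well; test concentration not given here.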 Conditions: higher = more signal.
Test [20] deals with E3 ubiquitin-protein ligase XIAP (Homo sapiens) (UniProt P98170). The test is described as follows: XIAP binders, primary screen, biophysical, small-molecule microarray, fluorescence 635 nm (AID 1181).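 Also: score merges 667 nm emission and signal to noise over triplicate slides.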 Conditions: small-molecule microarray binding, higher = more signal.

Active and inactive are the calls of the source. Unless noted, no rule for the calls is given here.

Chain of E3 ubiquitin-protein ligase XIAP (Homo sapiens) (P98170 whole entry, looked up): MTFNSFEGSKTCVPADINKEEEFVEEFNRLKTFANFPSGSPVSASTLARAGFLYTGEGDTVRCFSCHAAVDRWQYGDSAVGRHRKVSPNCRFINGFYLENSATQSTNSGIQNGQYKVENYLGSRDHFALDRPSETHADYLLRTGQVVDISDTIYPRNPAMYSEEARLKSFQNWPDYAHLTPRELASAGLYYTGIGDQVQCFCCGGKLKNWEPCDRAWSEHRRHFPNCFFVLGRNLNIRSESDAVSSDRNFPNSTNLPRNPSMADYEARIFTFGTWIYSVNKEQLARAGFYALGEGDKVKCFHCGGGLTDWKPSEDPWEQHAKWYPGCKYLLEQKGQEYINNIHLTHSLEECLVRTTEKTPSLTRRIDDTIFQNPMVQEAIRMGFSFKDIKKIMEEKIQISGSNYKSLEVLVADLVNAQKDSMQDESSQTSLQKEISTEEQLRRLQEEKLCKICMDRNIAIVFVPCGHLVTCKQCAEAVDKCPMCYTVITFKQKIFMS
Chain of Dihydroorotate dehydrogenase (quinone), mitochondrial (Plasmodium falciparum (isolate 3D7)) (Q08210 whole entry, looked up): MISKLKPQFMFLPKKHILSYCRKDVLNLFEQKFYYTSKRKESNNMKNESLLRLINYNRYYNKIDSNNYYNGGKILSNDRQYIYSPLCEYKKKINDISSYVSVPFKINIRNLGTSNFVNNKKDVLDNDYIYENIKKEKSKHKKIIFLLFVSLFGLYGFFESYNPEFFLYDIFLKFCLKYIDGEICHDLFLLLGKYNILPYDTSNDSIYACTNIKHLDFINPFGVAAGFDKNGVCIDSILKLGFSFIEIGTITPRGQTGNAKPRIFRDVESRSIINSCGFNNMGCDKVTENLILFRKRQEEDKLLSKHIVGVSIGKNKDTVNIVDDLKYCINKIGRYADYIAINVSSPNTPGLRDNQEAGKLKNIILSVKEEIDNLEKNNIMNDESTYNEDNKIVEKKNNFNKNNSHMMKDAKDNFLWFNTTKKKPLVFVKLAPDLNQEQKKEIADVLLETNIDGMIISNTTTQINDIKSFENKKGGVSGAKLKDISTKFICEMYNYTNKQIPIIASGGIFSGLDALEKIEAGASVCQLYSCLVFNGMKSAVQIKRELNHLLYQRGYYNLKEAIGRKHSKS

In the case of `COc1ccc([Si](C)(C)[C@H]2[C@H](CCn3cc([C@H](O)c4ccccc4)nn3)O[C@@]3(C(=O)N(Cc4ccc(N5CCC5=O)cc4)c4ccccc43)[C@@H]2C)cc1`, the z-score is 0.399 in [1]; 1.19 in test [2]; -0.541 in test [3]; -0.695 in test [4]; -0.412 in test [5]; 0.411 in [6]. Besides, the z-score in [7] is -0.391 (inactive); in test [8], -0.445; in test [9] it was -0.202; in test [10], -0.869 (inactive); in [11], -0.225; in test [12] it was 0.309 (inactive). For the same compound, the z-score in test [13] was -0.771 (inactive); in test [15], 0.401 (inactive); in [16] it was 1.07 (inactive); in test [17] it was 0.0302 (inactive); in test [18] it was -0.422 (inactive); in [19], -0.0897. The figures for the composite z-score in [14] and in [20] were 0.65 (inactive) and -0.022, respectively.

Turning to `O=C(CS)NCCCCCCNC(=O)[C@H]1C[C@H]2C(=O)N[C@@H](Cc3ccccc3)C(=O)N2[C@H]1c1cccc(OCCO)c1`, the z-score in test [1] is 0.0757; in test [2], -0.154; in [3], 0.77; in test [4], 0.306; in test [5], 0.895; in [6], -0.394. Moreover, the z-score is 0.0403 (inactive) in [7]; -0.309 in test [8]; -1.12 in test [9]; 0.311 (inactive) in test [10]; -0.351 in [11]; 0.765 (inactive) in [12]. In addition, the z-score in test [13] was -0.453 (inactive); in [15], 0.889 (inactive); in test [16], 0.765 (inactive); in [17] it was -0.0049 (inactive); in [18] it was 0.57 (inactive); in test [19], -0.614. For the same compound, the composite z-score was -0.439 (inactive) in test [14] and 0.316 in [20].

Turning to `COCCCNC(=O)[C@@]1(Sc2ccc(C)cc2)CC(=O)N(Cc2cc(C(F)(F)F)cc(C(F)(F)F)c2)[C@@H]1c1ccc(CO)cc1`, the z-score is 0.285 in test [1]; -0.515 in test [2]; 0.584 in test [3]; 1.35 in [4]; 1.42 in test [5]; 0.967 in [6]. Besides, the z-score in test [7] is 0.895 (inactive); in test [8], 0.786; in [9] it was -0.422; in test [10], -1.07 (inactive); in test [11], -0.092; in [12], -0.138 (inactive). The z-score was -0.538 (inactive) in test [13]; 0.158 (inactive) in test [15]; -0.219 (inactive) in test [16]; 0.0881 (inactive) in test [17]; 0.231 (inactive) in test [18]; -0.368 in test [19]. Further, the results for the composite z-score in [14] and in test [20] were -0.669 (inactive) and -0.0571, respectively.

In the case of `COc1ccc(C(O)C2C=CC3C(=O)N(c4ccccc4)C(=O)C3N2Nc2ccc(C#N)cc2)c2ccccc12` (stereo not given), the z-score in test [1] is -0.716; in test [2], -1.07; in test [3], 0.66; in test [4], 0.395; in test [5] it was -1.04; in test [6], -1.56. Moreover, the z-score in test [7] was -0.246 (inactive); in [8] it was 0.423; in [9], -0.117; in test [10], 0.0226 (inactive); in [11], -1.47; in test [12] it was -1.74 (inactive). The z-score in test [13] is -0.293 (inactive); in [15], 1.55 (inactive); in test [16], -0.993 (inactive); in test [17], -0.483 (inactive); in test [18], 0.161 (inactive); in test [19], -0.55. The composite z-score is 0.397 (inactive) in test [14] and 0.39 in [20].

For the compound `Cc1ccc(S[C@]2(C(=O)NC3CC3)CC(=O)N(Cc3ccccc3Cl)[C@@H]2c2ccc(CO)cc2I)cc1`, the z-score was 0.0293 in [1]; 0.0656 in test [2]; 0.556 in test [3]; -2.36 in test [4]; -2.05 in [5]; 0.474 in [6]. Moreover, the z-score was 0.515 (inactive) in test [7]; -0.498 in test [8]; -1.45 in test [9]; -0.889 (inactive) in [10]; -0.451 in test [11]; -4.44 (inactive) in test [12]. In addition, the z-score in test [13] was -3.72 (inactive); in test [15], 0.348 (inactive); in test [16], -0.526 (inactive); in test [17], 0.17 (inactive); in test [18] it was 0.932 (inactive); in test [19], -1.61. Further, the figures for the composite z-score in test [14] and in test [20] were -2.13 (inactive) and -0.0118, respectively.

For the compound `CC(C)(C)OC(=O)CC[C@]1(C(=O)O)N=C(c2ccc(OCCCO)cc2)O[C@H]1c1ccccc1CN=[N+]=[N-]`, the z-score in test [1] is 0.61; in test [2], -0.788; in [3] it was 0.682; in test [4], 0.519; in test [5], 0.375; in [6], 1.43. Also, the z-score in test [7] is 1.05 (inactive); in test [8] it was -0.697; in test [9], -0.738; in test [10], -0.245 (inactive); in test [11], 0.706; in test [12], -0.0245 (inactive). Moreover, the z-score in test [13] is 0.444 (inactive); in test [15], -0.788 (inactive); in test [16], -0.165 (inactive); in [17], 0.184 (inactive); in test [18] it was 1.25 (inactive); in test [19] it was 0.925. In addition, the composite z-score is 0.209 (inactive) in test [14] and -0.204 in test [20].

As for `O=C1c2ccccc2[C@](Cc2ccccc2I)(C(=O)NCc2ccccc2)[C@H](c2ccc(CO)cc2)N1C1CCCCC1`, the z-score is -0.475 in test [1]; 1.03 in test [2]; -0.36 in test [3]; -2.3 in test [4]; -1.99 in test [5]; 1.36 in test [6]. Further, the z-score in test [7] is -0.424 (inactive); in [8], 0.173; in test [9], 0.551; in [10], 0.623 (inactive); in [11] it was -0.176; in test [12] it was -0.453 (inactive). For the same compound, the z-score is 0.485 (inactive) in test [13]; 0.214 (inactive) in [15]; -0.871 (inactive) in test [16]; 0.852 (inactive) in test [17]; -0.14 (inactive) in [18]; 0.489 in [19]. Further, the results for the composite z-score in test [14] and in test [20] were -0.567 (inactive) and 0.182, respectively.

As for `C[C@]1(C(=O)NC2CC2)c2ccccc2C(=O)N(Cc2ccc(OC(F)(F)F)cc2)[C@H]1c1ccc(CO)cc1`, the z-score was -0.176 in test [1]; -0.138 in test [2]; 0.415 in test [3]; -0.105 in test [4]; 0.142 in test [5]; 2.32 in [6]. Also, the z-score is -0.116 (inactive) in test [7]; 0.917 in test [8]; -0.316 in test [9]; 0.306 (inactive) in [10]; -0.268 in test [11]; -0.708 (inactive) in test [12]. Also, the z-score in test [13] was 0.191 (inactive); in test [15] it was -0.109 (inactive); in test [16], -0.474 (inactive); in [17] it was 0.0997 (inactive); in [18] it was 0.054 (inactive); in [19] it was -0.254. The composite z-score was 0.0758 (inactive) in test [14] and -0.225 in test [20].
